Where “and” joins values, the source holds several entries; their conditions need not be identical. Equal values may be shown once. Hit rate of the full screen: of about 300,000 compounds, about 37,000 (12%) were called active. For the sample, actives were picked, then their nearest neighbours and some compounds at random. Values without a mark were called inactive. Cut-off read from the data, not from the text of the source: active = max response mostly above about 13% (no sharp cut-off); inactive = mostly below about 14%.
Experiment: Cycloheximide Counterscreen for Small Molecule Inhibitors of Shiga Toxin; note: read at 38.3 µM for the half of the compounds with a filed dose; 0% is about no effect
Conditions: cell reporter, cycloheximide protein synthesis inhibition counterscreen; active compounds read high

| SMILES | max response |
| --- | --- |
| CCc1ccc(Oc2coc3cc(O)ccc3c2=O)cc1 | 31.5% (active) |
| CCOc1ccc(C(C(=O)NCCOC)N(CCOC)C(=O)CCC(=O)Nc2ccccn2)cc1 (centres undefined) | 1.47% |
| CN(C(=O)CSc1nnc(-c2n[nH]c3ccccc23)o1)c1ccccc1 | 15.1% (active) |
| CN1C(=O)/C(=N/OC(=O)c2ccccc2Br)c2ccccc21 | 3.18% |
| COc1ccc(C(=O)NC(C)CCc2ccccc2)c(OC)c1 (centres undefined) | 25.4% (active) |
| NS(=O)(=O)c1ccc(CCNc2nc(C(F)(F)F)nc3ccccc23)cc1 | -0.703% |
| CCCC(C(=O)NCc1ccco1)N(C(=O)CNS(=O)(=O)c1ccccc1)C1CCCC1 (centres undefined) | 2.82% |
| Cc1cccn2c(=O)c3cc(C(=O)NC4CCCCC4)sc3nc12 | 7.47% |
| O=C(N/N=C\c1cc(Br)c(Br)o1)C1COc2ccccc2O1 (centres undefined) | 9.2% |
| OC(CN=c1sc2ccccc2n1CC(O)COc1ccccc1)COc1ccccc1 (centres undefined) | 0.416% |
| Cc1ccc(C2(C(F)(F)F)N=C3Sc4cc(C)cc(C)c4N3C(=O)N2)cc1 (centres undefined) | 18.6% (active) |
| c1csc(-c2nnc(COc3ncnc4sccc34)o2)c1 | -1.52% |
| CCCCC(C(=O)OCC(=O)c1ccc(OC)cc1)N1C(=O)c2ccccc2C1=O (centres undefined) | 1.39% |
| Cc1cc(C)cc(NS(=O)(=O)c2ccc(F)cc2)c1 | -2.02% |
| Cc1cc(NC(=O)CCC(=O)N(CC(=O)NC2CCCC2)c2ccc(F)cc2)no1 | -7.13% |
| CC(=O)Nc1cccc(C(=O)OCN2C(=O)c3ccccc3C2=O)c1 | -2.39% |
| Cc1ccc(-n2c(C)cc(/C=N\NC(=O)CC(=O)NC(C)C)c2C)cc1 | -4.19% |
| CCCSc1nc2[nH]ncc2c(=O)[nH]1 | -7.37% |
| COc1ccc(C(=S)Nc2ccccc2)cc1 | 37.3% (active) |
| O=C(Cc1ccc(S(=O)(=O)N2CCCC2)s1)NC1CCCCCC1 | 0.894% |
| O=C(Cn1nc(C(=O)O)c2ccccc2c1=O)Nc1ccc(F)cc1 | 5.62% |
| O=C(COc1ccccc1Cl)N1CCCCCCC1 | 4.62% |
| O=C(COc1ccc([N+](=O)[O-])cc1)Nc1ccc(N2CCCC2)cc1 | -1.27% |
| CCC(C)NC(=O)CCCc1ccccc1 (centres undefined) | 27.2% (active) |

| SMILES | max response |
| --- | --- |
| O=C(Nc1c2c(nc3ccccc13)CCCC2)c1ccccc1Br | -2.17% |
| CCOc1ccc(C(C)=O)cc1CSc1nnc(-c2ccncc2)n1CCOC | -6.17% |
| CC(C)(C)c1cnnn1-c1ccc([N+](=O)[O-])cc1 | 6.21% |
| O=C(c1ccccc1)c1ccc(OCC(O)CN2CCCC2)cc1 (centres undefined) | 5.75% |
| Cc1ccc(N=Cc2c(O)cc(C)oc2=O)c(C)c1 | -0.907% |
| COC(=O)c1ccc([C@@H](O)[C@H](C)C(=O)CC(=O)OC(C)(C)C)cc1 | 16.5% and 4.37% |
| CCN1/C(=C\c2ccc3ccccc3[n+]2CC)Sc2cc(C)ccc21 | 1.19% |
| O=C(Oc1ccc(F)cc1)N1CCOCC1 | -1.5% |
| CC1CC(C)CN(CCCNC(=O)c2csc3c2CCCCC3)C1 (centres undefined) | 13.5% |
| CCc1nc(SCC(=O)Nc2ccccc2OC)n[nH]1 | -2% |
| Cc1ccc(-c2nc(COC(=O)c3c(C)noc3C)cs2)cc1 | 73.1% (active) |
| Cc1ccc2[nH]c(=O)c(CN3CCCCC3)c(-c3ccccc3)c2c1 | -4.55% |
| FC(F)(F)c1cccc(NC(=S)Nc2cccc(Cl)c2)c1 | -2.33% |
| CCC(C)[C@H](NC(=O)N1c2ccccc2NC(=O)[C@@H]1C(C)C)C(=O)N[C@@H](Cc1ccccc1)C(=O)O (some centres undefined) | 1.02% |
| COc1ccc(S(=O)(=O)N(C)CC(=O)Nc2ccc3c(c2)OCCO3)cc1OC | 18.2% (active) |
| CCc1cc(C(N)=O)c(NC(=O)c2ccc(OC)cc2)s1 | 19.3% (active) |
| C=CCn1c(-c2ccccc2OCC)n[nH]c1=S | 5.03% |
| Cc1sc(NC(=S)NC(=O)c2cccs2)nc1-c1ccc(CC(C)C)cc1 | 9.37% |
| COC(=O)c1[nH]c2ccccc2c1NC(=O)CN1CCCc2ccccc21 | 13.2% |
| C=CCOc1ccc(/C=C/C(=O)OCC(=O)NC2CCCCCC2)cc1 | -2.39% |
| NNc1nc2c(Cl)cccc2s1 | 53.2% (active) |
| COc1ccccc1C(=O)N(C1=NC(C)CS1)c1ccc(Cl)cc1 (centres undefined) | -1.66% |
| Cn1nc(C(F)(F)F)c(C(=O)Nc2cccc(C(F)(F)F)c2)c1SCc1ccc(Cl)cc1 | -3.55% |
| CN(C)S(=O)(=O)N1CCC(Oc2cccc(C(=O)NCCCC3CCCC3)c2)CC1 | 52.4% (active) |

| SMILES | max response |
| --- | --- |
| Cc1ccc(C(=O)NC(=S)NCCN2CCOCC2)cc1 | 31.2% (active) |
| CN1CCN(/N=C/c2ccc(C#N)cc2)CC1 | 24.2% (active) |
| CCCC(=O)N1CCC(CCC(=O)NC2CC2)CC1 | 10.7% |
| CN1CCN(C(=O)/C(=C\c2ccc3c(c2)OCO3)NC(=O)c2cccs2)CC1 | -1.19% |
| CCCC(=O)Nc1ccc2c(c1)nc(CCNC(=O)c1ccco1)n2C | -0.909% |
| C=CCN1C(=O)C(Cc2cccc(Cl)c2)S/C1=N/N=C/c1ccco1 (centres undefined) | 6.81% |
| CC(C)C[C@@H](NC(=O)[C@H]1CCCN1C(=O)Cc1ccccc1)C(N)=O | 8.92% |
| O=C(Nn1cnnc1)c1cc(Cl)ccc1Cl | 1.72% |
| COc1ccc(-n2c(O)c(C(C)=Nc3ccc4c(c3)CCC4)c(=O)[nH]c2=O)cc1 | -1.73% |
| O=C(O)Cc1sc(-c2ccccc2)nc1-c1cccs1 | 16.4% |
| CN1CCC(CN)(N2CCN(c3ccccc3)CC2)CC1 | -3.21% |
| Cc1cccc(NC(=O)CSCC(=O)Nc2nnc(C3CC3)s2)c1 | 6.4% |
| CCOc1ccc(NC(=O)CSc2nncn2C)cc1 | 3.07% |
| COc1ccc(CCNC(=O)c2ccccc2OCc2ccccc2)cc1 | -1.84% |
| C[C@H](NC(=O)c1nc[nH]c1C(=O)NCC(=O)OC(C)(C)C)c1ccccc1 | 3.3% |
| O=C1NCC(=O)N(Cc2ccccc2)/C1=C/c1ccccc1 | -7.39% |
| COc1cccc(-n2cc3c(c2-c2ccccc2)c(=O)n(C)c(=O)n3C)c1 | 57.2% (active) |
| COc1ccc(S(=O)(=O)N2CCN(C(=O)NC3CCCCC3)CC2)cc1 | 1.04% |
| COc1ccc(C(=O)NCCc2ccc(S(N)(=O)=O)cc2)cc1OC | 9.83% |
| CCN(CC)c1ccc(/C=N/NC(=O)CNC(=O)c2cccs2)cc1 | 19.2% (active) |
| COc1cc(Cl)ccc1OCc1cc(C(=O)N2CC[C@@H]3CCCC[C@H]3C2)no1 | 38.6% (active) |
| CC(C)(C)NC(=O)c1cc(NC(=O)c2ccco2)cc(NC(=O)c2ccco2)c1 | -2.77% |
| O=C(Cc1ccccc1)Nc1ccc(NC(=O)c2cccnc2)cc1 | -2.68% |
| Cc1c(Cl)c([N+](=O)[O-])nn1Cc1ccc(C(=O)N/N=C\c2cc(Cl)ccc2O)o1 | 9.36% |

| SMILES | max response |
| --- | --- |
| Cc1ccccc1CN1CCN(C(=O)c2cccc(F)c2)CC1 | -3.46% |
| COc1ccc(-c2nc(N)ncc2-c2ccc(Cl)cc2)c(O)c1 | -1.99% |
| CCOc1ccc(CN(C)C(=O)c2ccc(=O)[nH]c2)cc1 | -4.67% |
| CCN1CCN(CCNC(=O)c2ccc3c(c2)NC(=O)/C(=C\c2ccc(OC)c(OC)c2)S3)CC1 | 1.31% |
| Cc1c(NC(=O)c2cc(-c3ccc(Br)cc3)on2)c(=O)n(-c2ccccc2)n1C | -1.9% |
| COc1ccc(/C=C2\SC(=N)N(c3ccc(F)cc3)C2=O)cc1 | -4.26% |
| Cc1ccsc1/C=C1\SC(N2CCOCC2)=NC1=O | 32.7% (active) |
| Cc1ccc(-c2nn(-c3ccccc3)cc2/C=C/C(=O)Nc2cccc(S(N)(=O)=O)c2)cc1 | 6.92% |
| Cc1cccc(C)c1NC(=O)C1CCCN1C(=O)OC(C)(C)C (centres undefined) | 6.96% |
| Cc1cc(C(C)(C)C)oc1C(=O)N(CC(=O)NC1CCCC1)Cc1ccc(Cl)cc1 | 2.13% |
| Cn1c(CCc2ccccc2)nnc1SCC(N)=O | -1.26% |
| O=C(CCCO)N/N=C/c1cc(Br)ccc1O | -2.8% |
| C#CCNc1ccc(C(=O)OCC)cc1 | 31.8% (active) |
| COc1ccccc1/C=C1\SC(=O)N(CCC(=O)N(C)C2CCS(=O)(=O)C2)C1=O (centres undefined) | 7.79% |
| CCOc1ccccc1N1CCN(C(=O)c2ccc3[nH]c(C)c(C)c3c2)CC1 | -2.02% |
| COc1ccc(CCNC(=O)c2ccc(CS(=O)(=O)c3ccc(Br)cc3)o2)cc1OC | 10.1% |
| CCn1ccnc1CNC(=O)CC1C(=O)NCCN1CCCc1ccccc1 (centres undefined) | -2.05% |
| CCCC(=O)Nc1ccc2c(c1)nc1n2CCSC1 | 24.1% (active) |
| O=C(NCCCO)c1cc2c([nH]c3ccccc32)c(-c2ccc(F)cc2)n1 | 1.63% |
| CS(=O)(=O)Nc1ccccc1N=C(c1ccccc1)c1ccccc1 | -4.16% |
| Cc1nc(-c2ccc(F)cc2)c(CC(=O)N2CCN(S(=O)(=O)c3ccc(F)cc3)CC2)s1 | -1.12% |
| Cc1ccc2[nH]c(=O)c(CN(C)S(=O)(=O)c3cccc4nonc34)cc2c1 | -10.5% |

— PubChem BioAssay AID2314 (National Center for Advancing Translational Sciences (NCATS), 2010)
